Source: PubChem BioAssay
Shown are actives, neighbours in structure and some others; about 7.3% of the full set was active somewhere.
HCV inh: qHTS Assay for Inhibitors of Hepatitis C Virus (HCV). Potency, µM (titrated, usually from 41.8 µM), inactives show at the top dose activity change, negative = inhibition, usual class: inhibitors. actives 3.4% (n = 340,000). Huh7.5.1 HCVcc-Cre infection, luciferase reporter, 44 h; active = well fitted inhibition curve with a large enough effect; inconclusive = small, poorly fitted or top-dose-only effect, or another doubt; inactive = no such curve, though single readings can be large or run the other way; note: potency is the fitted concentration of half-maximal effect
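Antiviral activity was scored by luciferase reporter output from cells infected with HCVcc-Cre (~0.5 moi) in presence of compound, 44 h infection period, cells seeded 1,000/well 4 h prior.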
Vaccinia Venus: qHTS for Stage-Specific Inhibitors of Vaccinia Orthopoxvirus: Venus Reporter Primary qHTS | Vaccinia virus Venus reporter expression, fluorescence | Potency, µM (series often up to 36.5 µM), for inactives: top-dose activity change, negative = inhibition, usual class: inhibitors | actives 0.46% (n = 330,000) | AID 720580, 2013; calls by dose curve; tested in A549 cells; note: potency is the fitted concentration of half-maximal effect; nearly all actives have a fitted effect of over 30% in size
FMDV inh: High Throughput Screening for Foot and Mouth Disease Virus Antivirals | AID 1159524, 2015 | FMDV antiviral cell-based qHTS | actives 1.2% (n = 410,000) | Potency, µM (series often up to 57.9 µM), inactives show top-dose activity change, negative = inhibition, hits mostly inhibitors; calls by dose curve; tested in HEK293T cells; note: read-out not given here; potency is the fitted concentration of half-maximal effect; nearly all actives have a fitted effect of over 45% in size
Vaccinia mCherry: qHTS for Stage-Specific Inhibitors of Vaccinia Orthopoxvirus: mCherry Reporter Primary qHTS. Potency, µM (titrated, usually from 36.5 µM), for the others: top-dose activity change, negative = inhibition, actives largely listed as inhibitors. Vaccinia virus mCherry reporter infection, fluorescence. actives 0.63% (n = 310,000). AID 720579, 2013; calls by dose curve; tested in A549 cells; note: potency is the fitted concentration of half-maximal effect; nearly all actives have a fitted effect of over 35% in size
HCMV antiviral: qHTS Assay for inhibitors of the human cytomegalovirus (HCMV); HFF cells, HCMV-luciferase reporter, 72 h; hits give low values; activity change, negative = inhibition, % at 57.5 µM; actives 4.5% (n = 410,000); AID 1259415, 2018; in the data active = activity change below about -60%; inconclusive = no clear call, values can overlap the other calls; inactive = above about -39%
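Screen run at 2 compound doses on HFFs infected with reporter HCMV, MOI 1 PFU/cell. Luciferase activity from cell lysates at 72 h post infection gave inhibition relative to buffer-only and Salinomycin wells.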
Numbers without * were called inactive; i = inactive; u = inconclusive; x = no result given; + = active, no number; [ ] = dose if it differs, or a comment. % is set by controls: 0 for no effect and ±100 for the full control effect.

SMILES	HCV inh	Vaccinia Venus	FMDV inh	Vaccinia mCherry	HCMV antiviral
Nc1ccc2ncccc2c1N	u	-11%	-8%	i	-36
COc1ccc(C(=O)N/N=C\c2coc3ccc(Cl)cc3c2=O)cc1	-24%	x	u	x	-63*
Cc1ccc(O)c(/C=N/NC(=O)c2[nH]ncc2Br)c1	u	-14%	41%	-13%	47
C=CCN1CCCC1CNC(=O)c1cc2[nH]nnc2cc1OC (configuration not stated)	5%	-7%	-9%	-10%	-68*
O=C(O)CSc1ncnc2sc3c(c12)CCC3	25%	2%	-9%	-6%	-14
CCCNCC(=O)Nc1cccc(S(=O)(=O)NC2=NCCCCC2)c1	0%	4%	-13%	-13%	0
Cc1oc2cc3oc(=O)c(CCC(=O)NCCCN4CCOCC4)c(C)c3cc2c1C	1.6µM*	-6%	18%	-11%	1
CC(=O)N1CCN(c2ccc(Oc3ncnc4sccc34)cc2)CC1	u	x	u	x	-75*
O=C(Nc1ccc(OCC(F)(F)C(F)F)c(C(F)(F)F)c1)c1ccccc1O	6.3µM*	10µM*	u	u	-97*
CCCC(=O)N1CC2(C1)CN(C(=O)CN1CCOCC1)[C@H](CO)c1c2c2ccc(OC)cc2n1C	x	x	x	x	1
O=S(=O)(c1ccc(Cl)cc1)N1CCN(C(=S)Nc2ccc(F)c(Cl)c2)CC1	-1%	u	-3%	-20%	-62*
COc1ccc(C)cc1NC(=O)COC(=O)c1c(C)nn(-c2ccccc2)c1C	13µM*	x	u	x	-32
O=C1C2C3c4ccccc4C(c4ccccc43)[C@@H]2C(=O)N1c1cccnc1 (some centres not stated)	8%	-4%	u	-13%	-28
CC(C)(C)c1cc(CSC(=S)NC2CCS(=O)(=O)C2)c(Br)c(C(C)(C)C)c1 (configuration not stated)	12%	-6%	16µM*	-14%	37
COc1ccccc1-c1cc(C(F)(F)F)nc(S(=O)(=O)CCCC(=O)Nc2ccc(F)c(Cl)c2)n1	x	5%	0%	4%	10
COc1ccc(-c2nnc3n2N=C(C)CS3)cc1	0%	x	-3%	x	-29
Cc1ccc(-n2nnnc2SCC(=O)Nc2cccc(NC(=O)c3ccco3)c2)cc1C	7.9µM*	-25%	-2%	-30%	u
COc1ccccc1NS(=O)(=O)c1ccc2c(c1)CCN2C(=O)CCC(=O)O	11%	-24%	6%	-4%	-11
CCc1ccc(C2CC(=O)N3CN(c4ccccc4)CSC3=C2C#N)cc1 (configuration not stated)	1%	-13%	-14%	u	26
Cc1oc2cc3oc(=O)c(CC(=O)N4CCCCC4)c(C)c3cc2c1C	x	-6%	23%	-2%	-71*
Cc1ccc(CNC(=O)COCc2cc(-c3ccc4c(c3)OCO4)on2)cc1	x	-10%	-16%	-10%	-25
Clc1cccc(-c2ccc3ncnc(NCc4cccs4)c3c2)c1	x	x	u	x	-16
C=C1C(=O)[C@]23C[C@H]1CC[C@H]2[C@]1(C)[C@@H](OC(C)=O)CC[C@@](C)(C(=O)O)[C@H]1C[C@@H]3OC(C)=O	x	1%	u	i	-15
CCN(CC(=O)NC(=O)NC1CCCC1)Cc1ccccc1	5%	-12%	-5%	i	-36
COc1cc(C2CC(=O)Nc3cc4c(cc32)OCCO4)cc(Br)c1OC (configuration not stated)	x	-30%[7.34 µM]	-15%	u	-81*
O=C(/C=C/c1cccnc1)c1cc(F)ccc1O	28%	x	-27%	x	-28
Cc1c(C)n(CCN(C)C)c2ccc(C(=O)OCCN(C)C)cc12	11µM*	x	-16%	x	-10
COc1cccc(C(NC(C)=O)c2nc(-c3ccc(F)cc3OC)cs2)c1 (configuration not stated)	x	-1%	0%	-20%	102
COc1ccc(/C(C)=N/NC(=O)c2nnn(-c3nonc3N)c2-c2cccs2)cc1OC	u	-7%	3%	-14%	+
CC1(c2ccc3noc(-c4ccccc4)c3c2)OCCO1	u	-18%	16µM*	x	-16
